The text below walks through data of PubChem BioAssay (NCI).

This is part of a sample that, as a whole, favours compounds with a hit. Of some 83,000 tested, about 20% had one in any assay.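 Single-dose data. Exposure time 48 hours. Values below 10 considered active.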 Calls of active or inactive are those of the source.

The assay has as its system DU-145 prostate. As to the kind of experiment: NCI-60 one-dose screen, 48 h (100 = growth as untreated, 0 = no growth, -100 = all killed). The following applies: 10 µM unless noted.
In the case of `C=CC1=C[C@@H]2[C@@H]3O[C@]4(CC[C@H](O4)[C@@H](C)C[C@@H](O)C3=O)C[C@H](O)C3=NCC[C@@]32CC1`, the growth was -26.7% (active). Turning to `Cc1cc(-c2nc3cc(F)ccc3[se]2)cc(F)c1N`, the growth was 98.4% (inactive). The value for `CN1CC(=O)N(O)C1(C)c1cccnc1` (configuration not stated) was 115% (inactive); that for `O=C(Nc1ccncc1F)c1cn(CC2CC2)c2ccccc12` was 114% (inactive). The value for `COc1cccc2c1c(C(=O)C(=O)Nc1cc(C)no1)cn2Cc1ccc(F)cc1` was 74.2% (inactive).

Turning to `CC(C)OC(=O)[C@H](C)NP(=O)(Oc1ccccc1)C1CCCN(O)C1=O` (some centres not stated), the growth is 98.1% (inactive). Regarding `CC[C@@H]1[C@@H](C)O[C@@](O)([C@@H](C)[C@H](O)[C@H](C)[C@H]2OC(=O)/C=C/C=C/[C@H](C)[C@@H]([C@@H](C)[C@@H](O)[C@H](C)[C@@]3(O)C[C@@H](O[C@H]4C[C@@H](O)[C@H](O)C(C)O4)[C@H](CC)[C@@H](C)O3)OC(=O)/C=C/C=C/[C@@H]2C)C[C@H]1O[C@@H]1C[C@@H](O)[C@H](O)C(C)O1` (some centres not stated), the growth is -97.5% (active). The value for `CCOc1ccc(/C=C/[N+](=O)[O-])cc1` was 99.3% (inactive); that for `O=C1C2C(C(=O)[N]1[Hg][c]1ccccc1)C1(Cl)C(Cl)=C(Cl)C2(Cl)C1(Cl)Cl` (configuration not stated) was -86.6% (active); that for `COC(=O)[C@@H](C)C[C@H](Cc1ccc2ccccc2c1)NC(=O)c1csc([C@@H](C[C@H](C(C)C)N(C)C(=O)[C@@H](NC(=O)[C@H]2CCCCN2C)C(C)C)OC(C)=O)n1` was 46.6% (inactive). The result for `Cc1cc(N(CCCl)CCCl)ccc1C=Nc1ccccc1-c1ccccc1` reads 61.2% (inactive). The result for `CCn1cnc2c(Nc3cccc(Cl)c3)nc(N[C@@H]3CCCC[C@@H]3N)nc21` reads 6.73% (active).

With `CC12CCC3C(CCC4=CC(=O)CCC43CF)C1CCC2=O` (configuration not stated), the growth is 116% (inactive). Regarding `C=CC12CCN(CC1)C(C(O)c1ccnc3ccc(OC)cc13)C2` (configuration not stated), the growth is 107% (inactive). As to `COc1cc([C@@H]2c3cc4c(cc3[C@H](OC(C)=O)[C@H]3COC(=O)[C@H]23)OCO4)cc(OC)c1OC`, the growth was 1.84% (active). The value for `CC(=O)[O][Hg][O]C(C)=O` was 94.8% (inactive); that for `O=C(CCCCCCC(=O)Nc1ccc(N(CCCl)CCCl)cc1)NO` was 29% (inactive); that for `CC[C@H](C)[C@H](NC(=O)[C@H]1CCCCN1C)C(=O)N(C)[C@H](C[C@@H](OC(C)=O)c1nc(C(=O)NC23CC(C(=O)OC)(C2)C3)cs1)C(C)C` was -5.33% (active). On to `COc1ccc(/C(C)=C(\c2ccc(OCCN3CCOCC3)cc2)c2ccc(OC(=O)Cc3ccccc3)cc2)cc1`, for which the growth was 102% (inactive). The result for `NC(=O)C(Br)c1ccccc1` (configuration not stated) reads 103% (inactive); that for `O=C([O][Hg][CH2]C1OCCOC1[CH2][Hg][O]C(=O)c1ccccc1)c1ccccc1` (configuration not stated), 90.1% (inactive). On to `CN(C)CCCOc1ccc2c(c1)c(C(=O)C(=O)NCCO)cn2Cc1ccccc1`, for which the growth was 106% (inactive).

As to `C1CCC([PH+](C2CCCCC2)C2CCCCC2[PH+](C2CCCCC2)C2CCCCC2)CC1.O=C(C1[CH-]CCCC1)C1CCCC[N-]1.[Au]` (configuration not stated), the growth was -38.7% (active). The result for `C[Se]C(=O)c1ccccc1OC(C)=O` reads 76.9% (inactive). In the case of `CC(C)COC(C[N+](=O)[O-])C(Cl)(Cl)Cl` (configuration not stated), the growth was 119% (inactive). The value for `Oc1c(O)c(Cl)c(Cl)c(Cl)c1Cl` was 47.5% (inactive); that for `NC(N)=N/N=C\c1c[nH]c2ccc(Br)cc12` was 96.2% (inactive). Regarding `Brc1ccc2c(c1)c(-c1nc(-c3c[nH]c4ncccc34)cs1)cn2CCN1CCCCC1`, the growth was 82.6% (inactive).

For the compound `COc1ccc2c(c1)c(C1(O)CC(CSC#N)OC1=O)cn2C(=O)c1ccc(Cl)cc1` (configuration not stated), the growth is 114% (inactive). On to `COC(=O)[C@@H](C)C[C@H](Cc1ccccc1)NC(=O)c1nc([C@@H](C[C@H](C(C)C)N(C)C(=O)[C@@H](NC(=O)[C@H]2CCCCN2C)C(C)C)OC(C)=O)sc1C`, for which the growth was 5.34% (active). The result for `COc1ccc(-n2c(C)nc3cc(OC)c(OC)cc3c2=O)cc1OC` reads 105% (inactive); that for `CC[S][Hg][Cl]`, 103% (inactive); that for `COc1ccc(C2=CC(c3ccc(OC)c(OC)c3)c3c(c4ccccc4oc3=O)O2)cc1OC` (configuration not stated), 9.25% (active). The value for `COc1ccc(/C=C\c2cc(OC)c(OC)c(OC)c2)cc1OCC(=O)Nc1nc2ccc(OC(F)(F)F)cc2s1` was 6.56% (active); that for `CCCCCCCCCCCCCCCCCC1OC[C@H](COC(=O)O[C@@H](C(=O)O[C@H]2C[C@@]3(O)[C@@H](OC(=O)c4ccccc4)[C@@H]4[C@]5(OC(C)=O)CO[C@@H]5C[C@H](O)[C@@]4(C)C(=O)[C@H](OC(C)=O)C(=C2C)C3(C)C)[C@@H](NC(=O)c2ccccc2)c2ccccc2)O1` (some centres not stated) was 45.7% (inactive); that for `O=C(Nc1ccc(O)cc1)C(Cl)(Cl)Cl` was 108% (inactive). `CCOC(=O)[C@@H](C)C[C@H](Cc1ccccc1)NC(=O)c1nc([C@@H](C[C@H](C(C)C)N(C)C(=O)[C@@H](NC(=O)[C@H]2CCCCN2C)C(C)C)OC(C)=O)sc1CCOCc1ccccc1`: the growth was -27.3% (active).
